We go through one sequence from paper PMC7862700, “An all-to-all approach to the identification of sequence-specific readers for epigenetic DNA modifications on cytosine”.

Holding throughout (experiment): DAPPL (digital affinity profiling via proximity ligation, sequencing); 10 mM Tris-HCl pH 7.5, 50 mM NaCl, 1 mM DTT, 4% glycerol, room temperature, 30 min; GST-TFs on glutathione beads, 16-mer random dsDNA library, 0.1% formaldehyde crosslink after washing; high values mean tight binding
One assay addresses T1, FLI1 (Homo sapiens, UniProt Q01543 1-452).
T1 sequence: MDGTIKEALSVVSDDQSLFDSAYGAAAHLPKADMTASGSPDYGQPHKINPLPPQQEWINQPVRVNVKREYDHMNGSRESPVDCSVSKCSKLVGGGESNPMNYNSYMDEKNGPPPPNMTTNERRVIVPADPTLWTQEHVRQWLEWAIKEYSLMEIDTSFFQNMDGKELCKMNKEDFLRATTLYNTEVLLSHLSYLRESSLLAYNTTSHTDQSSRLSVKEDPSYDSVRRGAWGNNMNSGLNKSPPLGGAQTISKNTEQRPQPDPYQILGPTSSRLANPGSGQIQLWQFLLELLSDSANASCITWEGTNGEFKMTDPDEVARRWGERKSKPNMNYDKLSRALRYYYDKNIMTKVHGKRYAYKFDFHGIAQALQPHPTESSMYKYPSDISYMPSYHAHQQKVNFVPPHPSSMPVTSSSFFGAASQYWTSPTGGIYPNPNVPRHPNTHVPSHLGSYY
Conditions: protein: recombinant; tags: N-terminal GST; dsDNA, one strand shown. Summed up: (§1)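 The binding signal reported is, for every hexamer, its read frequency for a factor over its read frequency for the tag-only sample. Reads came from pools of yeast-expressed, GST-fused human transcription factors on glutathione beads, barcoded with DNA and mixed with that sample, which were incubated with 200 nmole of a random double-stranded 16-mer DNA library in Tris/NaCl/DTT/glycerol buffer at room temperature for 30 min. After washing, the pools were crosslinked with 0.1% formaldehyde, proximity-ligated with BsaI/T4 ligase for 1 h at 37 °C, PCR-amplified and sequenced on an Illumina NextSeq500.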

The target in the next assay is T2, ELK1 (Homo sapiens, UniProt P19419 1-428).
T2 sequence: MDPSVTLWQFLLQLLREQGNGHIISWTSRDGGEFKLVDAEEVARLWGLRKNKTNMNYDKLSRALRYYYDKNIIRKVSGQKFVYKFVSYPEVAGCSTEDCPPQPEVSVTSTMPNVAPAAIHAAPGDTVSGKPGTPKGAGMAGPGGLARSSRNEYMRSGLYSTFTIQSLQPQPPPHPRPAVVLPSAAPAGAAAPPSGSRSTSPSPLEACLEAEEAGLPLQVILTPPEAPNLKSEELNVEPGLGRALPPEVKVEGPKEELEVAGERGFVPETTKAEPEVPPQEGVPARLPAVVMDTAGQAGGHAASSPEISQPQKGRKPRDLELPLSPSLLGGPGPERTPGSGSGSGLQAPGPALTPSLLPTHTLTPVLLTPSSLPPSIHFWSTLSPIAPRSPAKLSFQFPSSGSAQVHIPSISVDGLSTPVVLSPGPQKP
The settings on record: protein: recombinant; tags: N-terminal GST; dsDNA, one strand shown. Summed up:
as §1

Another assay has as its target T3, ERG (Homo sapiens, UniProt P11308 1-479).
T3 sequence: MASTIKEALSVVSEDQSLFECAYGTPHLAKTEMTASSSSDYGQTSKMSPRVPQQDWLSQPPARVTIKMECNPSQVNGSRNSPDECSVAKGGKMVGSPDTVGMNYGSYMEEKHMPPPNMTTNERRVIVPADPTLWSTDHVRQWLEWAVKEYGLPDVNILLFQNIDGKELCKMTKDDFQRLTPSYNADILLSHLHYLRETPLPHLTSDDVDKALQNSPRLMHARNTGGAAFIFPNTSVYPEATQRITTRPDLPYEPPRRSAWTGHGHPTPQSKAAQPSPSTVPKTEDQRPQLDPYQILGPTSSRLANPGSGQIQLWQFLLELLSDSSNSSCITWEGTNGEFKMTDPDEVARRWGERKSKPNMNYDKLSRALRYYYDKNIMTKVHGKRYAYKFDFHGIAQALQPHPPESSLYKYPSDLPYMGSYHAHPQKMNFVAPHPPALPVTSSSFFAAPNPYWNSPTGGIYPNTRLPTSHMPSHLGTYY
The settings on record: protein: recombinant; tags: N-terminal GST; dsDNA, one strand shown. Summed up:
as §1

The target in a further assay is T4, EHF (Homo sapiens, UniProt Q9NZC4 1-300).
T4 sequence: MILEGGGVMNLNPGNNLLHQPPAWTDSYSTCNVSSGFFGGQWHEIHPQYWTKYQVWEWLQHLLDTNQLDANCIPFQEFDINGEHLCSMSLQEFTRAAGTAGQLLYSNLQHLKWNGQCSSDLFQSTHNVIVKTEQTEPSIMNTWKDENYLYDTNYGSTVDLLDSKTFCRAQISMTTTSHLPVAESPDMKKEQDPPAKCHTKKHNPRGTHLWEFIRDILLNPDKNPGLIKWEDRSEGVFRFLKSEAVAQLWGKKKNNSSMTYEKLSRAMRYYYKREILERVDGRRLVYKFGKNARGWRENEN
The settings on record: protein: recombinant; tags: N-terminal GST; dsDNA, one strand shown. Summed up:
as §1

The target of another assay is SPI1 (Homo sapiens, UniProt P17947 1-270). Conditions: protein: recombinant; tags: N-terminal GST; dsDNA, one strand shown. Summed up: as §1
Another assay deals with T5, ELK3 (Homo sapiens, UniProt P41970 1-407).
T5 sequence: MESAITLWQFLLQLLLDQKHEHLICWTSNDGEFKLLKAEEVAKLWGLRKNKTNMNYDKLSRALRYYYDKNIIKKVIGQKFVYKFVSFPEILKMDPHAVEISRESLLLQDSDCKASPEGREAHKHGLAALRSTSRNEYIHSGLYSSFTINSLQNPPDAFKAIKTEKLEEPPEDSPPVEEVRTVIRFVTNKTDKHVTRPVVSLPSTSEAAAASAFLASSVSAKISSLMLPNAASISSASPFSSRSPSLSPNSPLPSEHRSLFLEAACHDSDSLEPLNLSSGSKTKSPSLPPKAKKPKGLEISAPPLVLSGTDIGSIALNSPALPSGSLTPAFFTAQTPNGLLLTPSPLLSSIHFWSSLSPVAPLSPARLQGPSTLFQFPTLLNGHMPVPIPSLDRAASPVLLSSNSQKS
Conditions: protein: recombinant; tags: N-terminal GST; dsDNA, one strand shown. Summed up:
as §1

The target of the next assay is T6, FEV (Homo sapiens, UniProt Q99581 1-238).
T6 sequence: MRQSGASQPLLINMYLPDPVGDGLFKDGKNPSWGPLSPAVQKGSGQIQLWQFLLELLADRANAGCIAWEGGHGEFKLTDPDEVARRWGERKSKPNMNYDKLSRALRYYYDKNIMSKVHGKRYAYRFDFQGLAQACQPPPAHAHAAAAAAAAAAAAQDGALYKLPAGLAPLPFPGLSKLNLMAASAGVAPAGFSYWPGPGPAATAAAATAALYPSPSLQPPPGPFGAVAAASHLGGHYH
The settings on record: protein: recombinant; tags: N-terminal GST; dsDNA, one strand shown. Summed up: as §1

In the next assay the target is ETV5 (Homo sapiens, UniProt P41161 1-510). Conditions: protein: recombinant; tags: N-terminal GST; dsDNA, one strand shown. Summed up: as §1
For a further assay, the target named is HSF1 (Homo sapiens, UniProt Q00613 1-529). Conditions: protein: recombinant; tags: N-terminal GST; chain copies: 3; dsDNA, one strand shown. Summed up:
as §1

A further assay has as its target T7, SPIC (Homo sapiens, UniProt Q8N5J4 1-248).
T7 sequence: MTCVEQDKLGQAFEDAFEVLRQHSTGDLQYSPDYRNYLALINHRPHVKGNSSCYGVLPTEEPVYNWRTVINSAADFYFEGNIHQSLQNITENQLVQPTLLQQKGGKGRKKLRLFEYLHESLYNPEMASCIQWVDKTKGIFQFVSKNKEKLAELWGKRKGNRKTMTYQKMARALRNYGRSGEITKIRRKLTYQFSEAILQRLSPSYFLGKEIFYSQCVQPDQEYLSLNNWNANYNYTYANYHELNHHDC
Conditions: protein: recombinant; tags: N-terminal GST; dsDNA, one strand shown. Summed up:
as §1

The target in the next assay is ELF4 (Homo sapiens, UniProt Q99607 1-663). Conditions: protein: recombinant; tags: N-terminal GST; dsDNA, one strand shown. Summed up: as §1
Another assay addresses T8, ELK4 (Homo sapiens, UniProt P28324-2 1-405).
T8 sequence: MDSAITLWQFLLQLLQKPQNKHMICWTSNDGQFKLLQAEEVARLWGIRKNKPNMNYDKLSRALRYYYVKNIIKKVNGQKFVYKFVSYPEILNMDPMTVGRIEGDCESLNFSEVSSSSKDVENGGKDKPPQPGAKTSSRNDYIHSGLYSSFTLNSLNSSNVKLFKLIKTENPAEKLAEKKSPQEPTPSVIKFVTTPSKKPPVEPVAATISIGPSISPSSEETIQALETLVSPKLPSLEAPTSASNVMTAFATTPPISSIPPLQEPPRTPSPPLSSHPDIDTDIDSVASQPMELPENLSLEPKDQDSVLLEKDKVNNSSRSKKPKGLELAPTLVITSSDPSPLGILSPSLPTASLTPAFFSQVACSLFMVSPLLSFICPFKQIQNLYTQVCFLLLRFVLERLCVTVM
Conditions: protein: recombinant; tags: N-terminal GST; dsDNA, one strand shown. Summed up: as §1

The next assay addresses T9, ETV2 (Homo sapiens, UniProt O00321 1-342).
T9 sequence: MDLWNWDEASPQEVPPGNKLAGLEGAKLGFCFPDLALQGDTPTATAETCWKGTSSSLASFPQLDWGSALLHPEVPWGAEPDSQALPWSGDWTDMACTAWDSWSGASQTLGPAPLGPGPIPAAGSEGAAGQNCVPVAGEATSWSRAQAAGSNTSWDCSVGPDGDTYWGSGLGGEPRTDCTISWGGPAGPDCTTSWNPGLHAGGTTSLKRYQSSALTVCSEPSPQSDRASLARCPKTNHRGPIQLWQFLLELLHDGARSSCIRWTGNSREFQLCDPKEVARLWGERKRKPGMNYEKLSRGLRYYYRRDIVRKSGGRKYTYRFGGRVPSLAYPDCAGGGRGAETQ
Conditions: protein: recombinant; tags: N-terminal GST; dsDNA, one strand shown. Summed up: as §1

Another assay has as its target CRX (Homo sapiens, UniProt O43186 1-299). Conditions: protein: recombinant; tags: N-terminal GST; dsDNA, one strand shown. Summed up:
as §1

A further assay deals with ETV1 (Homo sapiens, UniProt P50549 1-477). The settings on record: protein: recombinant; tags: N-terminal GST; dsDNA, one strand shown. Summed up:
as §1

ETV5, sequence (P41161 whole entry): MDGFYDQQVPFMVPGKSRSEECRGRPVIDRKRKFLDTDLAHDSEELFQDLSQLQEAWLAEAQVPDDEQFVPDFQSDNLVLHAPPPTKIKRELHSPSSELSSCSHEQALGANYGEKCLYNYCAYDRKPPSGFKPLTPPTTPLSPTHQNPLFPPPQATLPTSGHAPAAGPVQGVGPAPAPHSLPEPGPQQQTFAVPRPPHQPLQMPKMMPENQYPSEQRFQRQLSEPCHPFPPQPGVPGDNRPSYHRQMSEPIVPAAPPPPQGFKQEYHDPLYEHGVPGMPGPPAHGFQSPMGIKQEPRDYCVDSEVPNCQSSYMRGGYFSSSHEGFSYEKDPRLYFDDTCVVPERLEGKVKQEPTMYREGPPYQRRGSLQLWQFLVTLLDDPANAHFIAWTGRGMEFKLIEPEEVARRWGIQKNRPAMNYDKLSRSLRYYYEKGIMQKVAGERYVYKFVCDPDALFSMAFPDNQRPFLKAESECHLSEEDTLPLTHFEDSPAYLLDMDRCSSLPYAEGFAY
ETV1, sequence (P50549 whole entry): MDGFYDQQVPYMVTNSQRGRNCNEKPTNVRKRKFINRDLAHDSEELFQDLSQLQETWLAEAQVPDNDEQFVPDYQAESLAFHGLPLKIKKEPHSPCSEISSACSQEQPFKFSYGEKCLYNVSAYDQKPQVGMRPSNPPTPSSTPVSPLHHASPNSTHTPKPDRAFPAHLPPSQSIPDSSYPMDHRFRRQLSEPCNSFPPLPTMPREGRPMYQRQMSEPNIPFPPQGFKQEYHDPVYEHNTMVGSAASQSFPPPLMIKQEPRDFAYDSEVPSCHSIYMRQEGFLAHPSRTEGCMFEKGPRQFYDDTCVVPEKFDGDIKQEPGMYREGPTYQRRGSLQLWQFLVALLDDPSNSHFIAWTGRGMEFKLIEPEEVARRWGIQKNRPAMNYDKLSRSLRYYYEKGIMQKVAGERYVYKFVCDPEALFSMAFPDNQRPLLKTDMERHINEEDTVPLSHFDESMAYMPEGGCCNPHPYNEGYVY
ELF4, sequence (Q99607 whole entry): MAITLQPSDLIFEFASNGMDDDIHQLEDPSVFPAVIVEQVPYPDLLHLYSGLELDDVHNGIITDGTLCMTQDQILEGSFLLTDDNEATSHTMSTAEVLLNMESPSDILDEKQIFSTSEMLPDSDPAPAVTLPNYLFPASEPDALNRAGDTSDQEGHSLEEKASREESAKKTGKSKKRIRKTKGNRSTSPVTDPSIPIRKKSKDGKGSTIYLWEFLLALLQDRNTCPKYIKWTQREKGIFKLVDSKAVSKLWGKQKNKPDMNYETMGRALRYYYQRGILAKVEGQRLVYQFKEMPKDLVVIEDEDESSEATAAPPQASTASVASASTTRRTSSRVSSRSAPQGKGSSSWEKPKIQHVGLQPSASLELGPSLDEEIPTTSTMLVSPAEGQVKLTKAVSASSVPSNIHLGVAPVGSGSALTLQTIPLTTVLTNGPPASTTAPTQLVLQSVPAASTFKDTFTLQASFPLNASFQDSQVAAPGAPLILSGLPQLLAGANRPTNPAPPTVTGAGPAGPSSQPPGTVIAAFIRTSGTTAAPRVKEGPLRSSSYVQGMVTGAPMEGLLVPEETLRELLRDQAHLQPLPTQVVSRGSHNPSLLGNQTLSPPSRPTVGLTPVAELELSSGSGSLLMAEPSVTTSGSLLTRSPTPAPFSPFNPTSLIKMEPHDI
HSF1, sequence (Q00613 whole entry): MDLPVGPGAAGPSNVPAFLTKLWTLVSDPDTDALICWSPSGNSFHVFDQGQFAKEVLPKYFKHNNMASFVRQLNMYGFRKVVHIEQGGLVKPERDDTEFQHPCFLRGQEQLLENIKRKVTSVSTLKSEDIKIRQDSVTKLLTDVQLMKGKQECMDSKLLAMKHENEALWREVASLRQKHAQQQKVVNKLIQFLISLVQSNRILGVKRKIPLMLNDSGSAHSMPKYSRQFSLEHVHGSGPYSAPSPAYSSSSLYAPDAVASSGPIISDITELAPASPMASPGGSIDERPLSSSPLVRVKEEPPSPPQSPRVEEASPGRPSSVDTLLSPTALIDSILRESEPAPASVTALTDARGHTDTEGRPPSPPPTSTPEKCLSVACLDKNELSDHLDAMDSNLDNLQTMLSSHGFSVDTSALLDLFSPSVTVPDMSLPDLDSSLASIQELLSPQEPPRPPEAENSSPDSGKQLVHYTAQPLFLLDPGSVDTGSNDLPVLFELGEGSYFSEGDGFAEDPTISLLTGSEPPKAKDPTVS
CRX, sequence (O43186 whole entry): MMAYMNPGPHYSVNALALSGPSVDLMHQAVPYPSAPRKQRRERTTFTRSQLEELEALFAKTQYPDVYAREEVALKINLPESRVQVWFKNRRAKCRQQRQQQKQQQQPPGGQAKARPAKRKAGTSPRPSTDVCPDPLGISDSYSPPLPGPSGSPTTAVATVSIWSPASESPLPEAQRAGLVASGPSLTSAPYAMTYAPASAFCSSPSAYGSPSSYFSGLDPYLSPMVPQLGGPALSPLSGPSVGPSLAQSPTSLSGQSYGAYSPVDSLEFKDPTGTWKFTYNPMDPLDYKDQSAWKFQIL

As to TATTAG, the binding signal is 1.05 fold enrichment (6-mer frequency, TF over GST control) with FLI1; 1.03 fold enrichment (6-mer frequency, TF over GST control) with ELK1; 1.07 fold enrichment (6-mer frequency, TF over GST control) with ERG; 1.02 fold enrichment (6-mer frequency, TF over GST control) in the assay with EHF; 1.09 fold enrichment (6-mer frequency, TF over GST control) in the assay with SPI1; 1.18 fold enrichment (6-mer frequency, TF over GST control) in the assay with ELK3. The binding signal is 1.02 fold enrichment (6-mer frequency, TF over GST control) with FEV; 1.04 fold enrichment (6-mer frequency, TF over GST control) with ETV5; 1.42 fold enrichment (6-mer frequency, TF over GST control) with HSF1; 1.13 fold enrichment (6-mer frequency, TF over GST control) with SPIC; 1.05 fold enrichment (6-mer frequency, TF over GST control) with ELF4; 1.04 fold enrichment (6-mer frequency, TF over GST control) with ELK4. Also, the binding signal with ETV2 was 1.23 fold enrichment (6-mer frequency, TF over GST control); with CRX, 1.94 fold enrichment (6-mer frequency, TF over GST control); with ETV1, 1.12 fold enrichment (6-mer frequency, TF over GST control).
